The record followed here is PubChem BioAssay (Tox21).

Test [1] is described as follows: qHTS assay to identify small molecule agonists of the RXR signaling pathway - cell viability counter screen (AID 1159529).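 Further: HEK 293T cells carrying an RXR-alpha UAS beta-lactamase reporter; series mostly up to about 77 µM; nearly all actives have a fitted effect of over 50% in size.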 The essentials: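 HEK 293T RXRa-bla cells, 2% CS-FBS; 5 h settle; cpd 16 h 37 C, 5% CO2; CellTiter-Glo 30 min RT, luminescence. Tetraoctyl ammonium bromide as positive control.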
On the technique in general: In qHTS, concentration-response curves come from the screen itself.

Test [2] is described as follows: qHTS assay to identify small molecule antagonists of the retinoid acid receptor (RAR) signaling pathway - cell viability counter screen (AID 1159551). Further: nearly all actives have a fitted effect of over 35% in size. A digest of the protocol: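 In this counter screen, the RARE-luciferase line C3RL4 was exposed for 6 h at 37 C and 5% CO2 to compounds with retinol at 1 uM final. Cellular ATP, read by luminescence, served as the viability measure.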

Test [3] can be described thus: qHTS assay to identify small molecule antagonists of the retinoic acid receptor (RAR) signaling pathway (AID 1159552; further: nearly all actives have a fitted effect of over 50% in size). The essentials: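 Cells of the C3RL4 line were seeded, incubated overnight, then dosed with compounds in DMSO followed immediately by retinol (1 uM final). Six hours later luciferase detection reagent went in; signal was measured after 30 min at RT.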

Test [4] is described as follows: qHTS assay to identify small molecule agonists of the retinoic acid receptor (RAR) signaling pathway (AID 1159553). Further: potency means the concentration at half of the fitted maximal effect. A digest of the protocol: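 In this cell-based screen, 1,000 C3RL4 cells per well were cultured overnight, dosed with test chemicals in DMSO for 6 hr, and assessed for RARE luciferase luminescence.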
A short description of test [5]: qHTS assay to identify small molecule antagonists of the estrogen related receptor (ERR) signaling pathway from Tox21 library - cell viability counter screen (AID 1224834). Further: nearly all actives have a fitted effect of over 30% in size. A digest of the protocol: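 Counter screen run in ERR cells (2,000 cells/well): cells pre-incubated 6 h, then treated with compounds for 17.5 h at 37 C. Fluorescence was read 30 min after CellTiter-Fluor addition.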

In test [6] the target is Luciferin 4-monooxygenase (Photinus pyralis) (UniProt P08659). The test can be described thus: qHTS assay to identify small molecule inhibitors of firefly luciferase (AID 1224835). Further: nearly all actives have a fitted effect of over 25% in size. Further: potency means the concentration at half of the fitted maximal effect. The essentials: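 Biochemical qHTS: compounds run as interplate titrations against purified firefly enzyme, with D-luciferin and ATP each at its KM concentration. Light output recorded by CCD imaging.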

Test [7] can be described thus: qHTS assay to identify small molecule agonists of the constitutive androstane receptor (CAR) signaling pathway - cell viability counter screen (AID 1224836). Further: series mostly up to about 92 µM; nearly all actives have a fitted effect of over 45% in size. A digest of the protocol: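 HepG2-CYP2B6-hCAR, 2500 cells/well, 4 h pre-incubation; cpd 15 conc + PK11195 0.75 uM final; 23 h, 37 C/5% CO2; CellTiter-Fluor, fluorescence.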
The nature of test [8]: qHTS assay to identify small molecule antagonists of the constitutive androstane receptor (CAR) signaling pathway - cell viability counter screen (AID 1224837). Further: series mostly up to about 92 µM; nearly all actives have a fitted effect of over 45% in size. A digest of the protocol: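 CITCO at 50 nM final was added alongside compounds (15 concentrations) to double-stable hCAR/CYP2B6-2.2kb HepG2 cells. Following 23 hr at 37 C, cell viability was quantified by CellTiter-Fluor fluorescence intensity.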

A short description of test [9]: qHTS assay to identify small molecule antagonists of the estrogen related receptor signaling pathway with the pleiotropic PPARgamma coactivator (PGC) from Tox21 10K library - cell viability counter screen (AID 1224840; active means well fitted cell-killing curve with a large enough effect in the repeat runs, not every such curve was filed as active; further: nearly all actives have a fitted effect of over 40% in size). The essentials:
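Readout: fluorescence intensity from CellTiter-Fluor after 30 min at 37 C/5% CO2. Preceded by 17.5 h treatment of PGC/ERR cells with DMSO-dissolved compounds, added 6 h post-seeding.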

Test [10] in a line: qHTS assay to identify small molecule antagonists of the estrogen related receptor signaling pathway with the pleiotropic PPARgamma coactivator (PGC) from Tox21 10K library (AID 1224841; call rule not given here; further: actives are mostly falling curves and most rising ones were filed inactive; nearly all actives have a fitted effect of over 50% in size; further: potency means the concentration at half of the fitted maximal effect). A digest of the protocol: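 One-Glo luminescence, measured after half an hour at room temperature, quantified reporter output of PGC/ERR cells. These had been plated at 2,000 per well, incubated 6 h, dosed with compounds in DMSO, then kept 18 h at 37 C.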

Test [11] in a line: qHTS assay to identify small molecule agonists of the estrogen related receptor signaling pathway with the pleiotropic PPARgamma coactivator (PGC) from Tox21 10K library (AID 1224842). Further: nearly all actives have a fitted effect of over 15% in size. A digest of the protocol:
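PGC/ERR reporter cell line, 2,000 cells per well, incubated 6 h at 37 C before 23 nL compound in DMSO was added. After 18 h at 37 C, One-Glo luminescence read following 30 min at room temperature.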

The target of test [12] is Nuclear receptor subfamily 1 group I member 3 (Homo sapiens) (UniProt Q14994). In words: qHTS assay to identify small molecule antagonists of the constitutive androstane receptor (CAR) signaling pathway (AID 1224838). Further: nearly all actives have a fitted effect of over 40% in size. The essentials: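 Inhibition of CITCO-driven (50 nM final) CYP2B6 reporter expression is measured in HepG2 cells stably carrying hCAR. Fifteen compound concentrations are applied for 24 h at 37 C, followed by luciferase luminescence.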

In test [13] the target is Thyrotropin receptor (Homo sapiens) (UniProt P16473). In words: qHTS assay to identify small molecule agonists of the thyroid stimulating hormone receptor (TSHR) signaling pathway (AID 1224843; calls by dose curve; further: nearly all actives have a fitted effect of over 45% in size). A digest of the protocol:
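Agonist-mode screen: TSHR HEK293 cells received test chemicals for half an hour at room temperature, then HTRF cAMP detection reagents for one hour prior to fluorescence measurement. Each chemical ran as a 15-concentration series, triplicated.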

The target in test [14] is Nuclear receptor subfamily 1 group I member 3 (Homo sapiens) (UniProt Q14994). The test can be described thus: qHTS assay to identify small molecule agonists of the constitutive androstane receptor (CAR) signaling pathway (AID 1224839). Further: nearly all actives have a fitted effect of over 15% in size. Further: potency means the concentration at half of the fitted maximal effect. A digest of the protocol:
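HepG2-CYP2B6-hCAR cells, 2500/well, 4 h pre-incubation; compounds 15 conc.; PK11195 0.75 uM final; 24 h, 37 C/5% CO2; ONE-Glo luciferase read.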

Test [15] is described as follows: qHTS assay to identify small molecule antagonists of the estrogen related receptor (ERR) signaling pathway - cell viability counter screen (AID 1224818). Further: series mostly up to about 46 µM. The essentials:
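Viability of ERR cells, CellTiter-Fluor fluorescence; 17.5 h compound exposure at 37 C, DMSO vehicle; 30 min reagent incubation at 37 C/5% CO2.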

A short description of test [16]: qHTS assay to identify small molecule antagonists of the estrogen related receptor (ERR) signaling pathway (AID 1224819;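 further: luminescence from an ERR-driven luciferase reporter measured with One-Glo reagent; series mostly up to about 46 µM; nearly all actives have a fitted effect of over 50% in size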). A digest of the protocol: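 Seed ERR cells 2,000/well; rest 6 h at 37 C/5% CO2; pin compounds in DMSO; incubate 18 h at 37 C; add One-Glo; wait 30 min at room temperature; measure luminescence.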
Test [17] can be described thus: qHTS assay to identify small molecule agonists of the estrogen related receptor (ERR) signaling pathway (AID 1224820). The essentials:
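An ERR cell line provided by NTP was seeded at 2,000 cells per well and allowed to settle for 6 h before compounds in DMSO were added. After 18 h at 37 C, luciferase activity was measured by One-Glo luminescence.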

Test [18] is described as follows: qHTS assay to identify small molecule antagonists of the estrogen related receptor signaling pathway with the pleiotropic PPARgamma coactivator (PGC) cell viability counter screen (AID 1224822; further: series mostly up to about 46 µM). A digest of the protocol: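 17.5 h compound treatment of PGC/ERR cells at 37 C; readout CellTiter-Fluor fluorescence; run alongside the PGC/ERR antagonist screen to flag cytotoxic compounds.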

Molecules are shown by their SMILES. Results filed as inconclusive are left out. Calls of active or inactive are those of the source. Unless noted, the call rests on the fitted dose curve; in most records, active means well fitted curve in the direction sought with a large enough effect in the repeat runs; inconclusive means weak or mixed curves; inactive means no such curve, though single readings can be large; an effect the other way counts as inactive or inconclusive.

Nuclear receptor subfamily 1 group I member 3 (Homo sapiens), sequence (Q14994 whole entry, looked up): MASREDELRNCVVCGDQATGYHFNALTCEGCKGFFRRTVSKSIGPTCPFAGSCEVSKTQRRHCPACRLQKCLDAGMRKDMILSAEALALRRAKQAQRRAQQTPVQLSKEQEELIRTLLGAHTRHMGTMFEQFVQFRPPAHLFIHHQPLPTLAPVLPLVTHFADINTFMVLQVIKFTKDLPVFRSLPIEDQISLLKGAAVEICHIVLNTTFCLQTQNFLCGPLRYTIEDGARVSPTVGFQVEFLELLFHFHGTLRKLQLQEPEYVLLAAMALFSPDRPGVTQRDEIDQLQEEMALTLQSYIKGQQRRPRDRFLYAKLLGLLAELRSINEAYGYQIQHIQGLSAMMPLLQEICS
Thyrotropin receptor (Homo sapiens), sequence (P16473 whole entry, looked up): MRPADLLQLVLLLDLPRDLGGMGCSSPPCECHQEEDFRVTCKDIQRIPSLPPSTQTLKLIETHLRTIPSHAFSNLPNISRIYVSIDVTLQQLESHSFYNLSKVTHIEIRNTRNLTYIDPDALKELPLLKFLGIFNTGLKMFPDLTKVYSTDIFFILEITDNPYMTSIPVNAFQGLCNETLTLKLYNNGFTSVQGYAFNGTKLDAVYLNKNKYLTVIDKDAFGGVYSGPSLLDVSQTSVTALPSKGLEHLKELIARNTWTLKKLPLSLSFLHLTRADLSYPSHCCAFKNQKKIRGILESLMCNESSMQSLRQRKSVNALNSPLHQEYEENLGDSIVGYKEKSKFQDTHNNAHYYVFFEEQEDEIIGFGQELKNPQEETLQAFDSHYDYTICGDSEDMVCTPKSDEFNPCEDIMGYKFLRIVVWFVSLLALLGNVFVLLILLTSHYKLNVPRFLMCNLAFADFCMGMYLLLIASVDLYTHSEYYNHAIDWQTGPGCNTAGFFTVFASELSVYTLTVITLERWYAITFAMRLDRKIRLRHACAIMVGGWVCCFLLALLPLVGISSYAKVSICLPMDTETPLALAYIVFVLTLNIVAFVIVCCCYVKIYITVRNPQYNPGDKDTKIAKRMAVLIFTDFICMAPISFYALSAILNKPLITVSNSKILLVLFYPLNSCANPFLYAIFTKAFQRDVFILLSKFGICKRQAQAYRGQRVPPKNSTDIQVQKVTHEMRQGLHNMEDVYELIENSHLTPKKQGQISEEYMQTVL
Luciferin 4-monooxygenase (Photinus pyralis), sequence (P08659 whole entry, looked up): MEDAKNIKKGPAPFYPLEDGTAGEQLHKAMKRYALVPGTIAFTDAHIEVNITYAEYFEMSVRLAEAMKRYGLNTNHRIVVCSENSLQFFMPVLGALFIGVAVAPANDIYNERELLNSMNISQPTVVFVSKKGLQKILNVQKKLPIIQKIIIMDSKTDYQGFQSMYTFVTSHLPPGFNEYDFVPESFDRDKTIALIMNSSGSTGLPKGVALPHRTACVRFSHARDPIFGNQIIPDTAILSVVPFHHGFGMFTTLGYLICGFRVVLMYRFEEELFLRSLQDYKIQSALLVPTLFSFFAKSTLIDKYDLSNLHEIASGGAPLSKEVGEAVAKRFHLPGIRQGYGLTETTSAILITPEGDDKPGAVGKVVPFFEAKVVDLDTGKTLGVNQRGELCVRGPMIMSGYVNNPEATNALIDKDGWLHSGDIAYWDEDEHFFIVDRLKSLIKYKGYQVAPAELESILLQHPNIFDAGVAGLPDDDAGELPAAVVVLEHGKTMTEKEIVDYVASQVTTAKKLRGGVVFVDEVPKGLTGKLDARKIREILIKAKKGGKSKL

Take `COc1cc(C[C@@H](C)N)c(OC)cc1Br`: the Potency entry in [1], in test [2], in test [3], in test [4], in test [5] and in [6] was “inactive” throughout. The Potency entry in [7], in test [8], in [9] and in test [11] was “inactive” in each case. Moreover, the Potency in [10] was 31.5 µM (active).
On to `CCOC(=O)c1cncn1C(C)c1ccccc1` (configuration not stated), for which the Potency result in test [1], in test [2], in test [3], in test [4], in test [5] and in test [6] was “inactive” throughout. Moreover, the Potency result in [7], in test [8], in test [12], in test [9], in test [10] and in test [11] was “inactive” each time.
On to `CCCCCCCCCCCCCCCl`, for which the Potency entry in test [1], in [2], in test [3], in test [4], in [5] and in [6] was “inactive” throughout. Also, the Potency result in test [7], in [8], in test [12], in test [9] and in [13] was “inactive” in each case.
Take `Nc1ccc2c(c1)Cc1ccccc1-2`: the Potency entry in test [1], in test [2], in test [3], in test [5], in [7] and in test [8] was “inactive” each time. In addition, the Potency result in [12], in test [9] and in [10] was “inactive” throughout. Further, the Potency in [4] is 10.8 µM (active); in test [6], 39.7 µM (active); in test [14], 48.3 µM (active).
For `Cc1cccc(C)c1NC1=NCCCS1`, the Potency entry in test [1], in test [2], in test [3], in test [4], in test [5] and in test [6] was “inactive” throughout. Moreover, the Potency result in test [7], in [8], in [9] and in test [13] was “inactive” in each case. In addition, the outcome in [15], in test [16], in [17] and in [18] was inactive.
With `Nc1ccccc1C(=O)OCC(O)CO` (configuration not stated), the Potency result in test [1], in test [2], in [3], in [4], in [5] and in test [6] was “inactive” each time. In addition, the Potency entry in test [7], in test [8], in test [12], in test [14], in test [9] and in test [13] was “inactive” in each case.
On to `CNC(=O)Oc1cccc(N=CN(C)C)c1`, for which the Potency entry in [1], in test [2], in test [3], in [4], in [5] and in [6] was “inactive” throughout. Also, the Potency entry in [7], in test [8], in test [12], in test [14], in [9] and in test [13] was “inactive” in each case.
With `CCOC(=O)NC(O)C(Cl)(Cl)Cl` (configuration not stated), the Potency result in test [1], in [2], in [3], in [4], in test [5] and in test [6] was “inactive” in each case. For the same molecule, the Potency result in test [7], in test [8], in test [14], in test [9] and in [13] was “inactive” throughout.
Turning to `O=CC=O`, the Potency result in test [1], in test [2], in test [3], in [4], in test [5] and in test [6] was “inactive” in each case. The Potency result in [7], in [8], in [12], in test [9] and in test [13] was “inactive” throughout.
For the molecule `C=CCSSCC=C`, the Potency result in test [1], in test [2], in test [3], in [4], in test [5] and in test [6] was “inactive” in each case. Besides, the Potency result in test [7], in [8], in [12], in [14] and in [9] was “inactive” each time.
